The record followed here is PubChem BioAssay (EPA / NIEHS).

Read-out in experiment [1]: Interleukin-1 alpha (IL1a), IL1A (gene 3552)
Kind of experiment: BSK_KF3CT_IL1a: BioMAP Diversity Plus: KF3CT Assay for Interleukin-1 alpha (IL1a) Biomarker Activity (AID 2283070). The note with it: primary human keratinocytes with fibroblasts; actives raise or lower the signal. The essentials:
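Primary human keratinocyte plus foreskin fibroblast co-culture, dosed and measured at 24 h in 96-well plates. IL-1a level quantified by ELISA; bidirectional fit relative to DMSO.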

Read-out in experiment [2]: TIMP metallopeptidase inhibitor 2 (TIMP2), TIMP2 (gene 7077)
Kind of experiment: BSK_KF3CT_TIMP2: BioMAP Diversity Plus: KF3CT Assay for TIMP metallopeptidase inhibitor 2 (TIMP2) Biomarker Activity (AID 2283071). The note with it: primary human keratinocytes with fibroblasts; actives raise or lower the signal. The method, boiled down:
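Co-culture of human primary keratinocytes and foreskin fibroblasts, measured 24 h after chemical dosing. TIMP-2 quantified by ELISA and fitted in both directions relative to DMSO. Cytotoxicity checked in parallel cultures by SRB total-protein staining.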

Read-out in experiment [3]: C-C motif chemokine 2 (Homo sapiens) (UniProt P13500)
Kind of experiment: BSK_KF3CT_MCP1: BioMAP Diversity Plus: KF3CT Assay for Monocyte Chemoattractant Protein 1 (MCP1/CCL2) Biomarker Activity (AID 2283073). The settings on record: primary human keratinocytes with fibroblasts; actives raise or lower the signal. The essentials:
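Human keratinocyte plus foreskin fibroblast primary co-culture exposed to chemical for 24 h. MCP-1 levels measured by ELISA. Bidirectional curve fitting relative to DMSO negative control as baseline.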

Read-out in experiment [4]: Matrix Metallopeptidase 9 (MMP9), MMP9 (gene 4318)
Kind of experiment: BSK_KF3CT_MMP9: BioMAP Diversity Plus: KF3CT Assay for Matrix Metallopeptidase 9 (MMP9) Biomarker Activity (AID 2283074).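 As to AC50: MMP9 protein level quantified by ELISA in the co-culture.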 The settings on record: primary human keratinocytes with fibroblasts; actives raise or lower the signal. The method, boiled down: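 Human keratinocyte and foreskin fibroblast co-culture exposed to chemicals for 24 h; MMP9 biomarker measured by ELISA, bidirectional fitting relative to DMSO; cytotoxicity tracked by SRB total protein staining in parallel cultures.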

Read-out in experiment [5]: urokinase plasminogen activator (uPA), PLAU (gene 5328)
In words: BSK_KF3CT_uPA: BioMAP Diversity Plus: KF3CT Assay for urokinase plasminogen activator (uPA) Biomarker Activity (AID 2283075). The settings on record: primary human keratinocytes with fibroblasts; actives raise or lower the signal. The method, boiled down:
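Primary human keratinocyte/foreskin fibroblast co-culture exposed to chemical; uPA measured by ELISA at 24 h. Bidirectional fit versus DMSO, with parallel SRB total-protein staining for cytotoxicity.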

Read-out in experiment [6]: CD40, CD40 (gene 958)
Kind of experiment: BSK_LPS_CD40: BioMAP Diversity Plus: LPS Assay for CD40 Biomarker Activity (AID 2283076). The note with it: primary human HUVEC with PBMC; actives raise or lower the signal. The method, boiled down: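 Primary human umbilical vein endothelial cells co-cultured with peripheral blood mononuclear cells, LPS-stimulated, were dosed with chemical and read 24 h later. CD40 levels were measured by ELISA and fitted bidirectionally against DMSO as negative control and baseline.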

Read-out in experiment [7]: E-selectin (Homo sapiens) (UniProt P16581)
Kind of experiment: BSK_LPS_Eselectin: BioMAP Diversity Plus: LPS Assay for Eselectin Biomarker Activity (AID 2283077). The note with it: primary human HUVEC with PBMC; actives raise or lower the signal. The essentials: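 Human umbilical vein endothelial cells co-cultured with peripheral blood mononuclear cells under LPS stimulation; E-selectin measured by ELISA 24 h after chemical dosing. Activity fitted bidirectionally against DMSO as negative control and baseline.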

Read-out in experiment [8]: Interleukin-8 (IL8), CXCL8 (gene 3576)
Kind of experiment: BSK_LPS_IL8: BioMAP Diversity Plus: LPS Assay for Interleukin-8 (IL8) Biomarker Activity (AID 2283078). The settings on record: primary human HUVEC with PBMC; actives raise or lower the signal. The method, boiled down:
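Human umbilical vein endothelial cells co-cultured with PBMC were stimulated with LPS; IL-8 levels were measured by ELISA 24 h after chemical dosing. Activity was fitted bidirectionally against DMSO as negative control and baseline.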

The nature of experiment [9]: BSK_LPS_SRB: Viability Assessment in the BioMAP Diversity Plus: LPS Assay (AID 2283079).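 Also: total protein by sulforhodamine B absorbance as a cytotoxicity measure; measured one day after compound addition; fitted in both directions against DMSO so loss or gain of signal counts.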 The settings on record: primary human HUVEC with PBMC. The method, boiled down:
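Human umbilical vein endothelial cells co-cultured with PBMC (LPS system) were dosed for 24 h. Total protein was stained with 0.1% sulforhodamine B after 10% TCA fixation, read at 560 nm, and fitted bidirectionally against DMSO baseline.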

Read-out in experiment [10]: Interleukin-1 alpha (IL1a), IL1A (gene 3552)
Kind of experiment: BSK_LPS_IL1a: BioMAP Diversity Plus: LPS Assay for Interleukin-1 alpha (IL1a) Biomarker Activity (AID 2283080). The settings on record: primary human HUVEC with PBMC; actives raise or lower the signal. The essentials:
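Human umbilical vein endothelial cells co-cultured with peripheral blood mononuclear cells were LPS-stimulated and exposed to test chemicals for 24 h. IL-1 alpha was quantified by ELISA, with bidirectional curve fitting against DMSO as the negative control and baseline.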

Read-out in experiment [11]: Monocyte Chemoattractant Protein-1 (MCP1), CCL2 (gene 6347)
Kind of experiment: BSK_LPS_MCP1: BioMAP Diversity Plus: LPS Assay for Monocyte Chemoattractant Protein-1 (MCP1) Biomarker Activity (AID 2283081).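 As to AC50: secreted MCP-1 protein quantified by ELISA in culture supernatant.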 The settings on record: primary human HUVEC with PBMC; actives raise or lower the signal. The essentials: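 HUVEC plus PBMC co-culture (human primary cells, LPS system) exposed to test chemical for 24 h; MCP-1 measured by ELISA. Bidirectional curve fitting against DMSO baseline; parallel SRB total-protein staining flags overt cytotoxicity.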

A short description of experiment [12]: BSK_LPS_PGE2: BioMAP Diversity Plus: LPS Assay for Prostaglandin E2 (PGE2) Biomarker Activity (AID 2283082). The settings on record: primary human HUVEC with PBMC; actives raise or lower the signal. The essentials:
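HUVEC plus human PBMC co-culture stimulated with LPS; secreted PGE2 quantified by ELISA 24 h after chemical dosing. Activity fitted bidirectionally against DMSO baseline; parallel SRB staining (0.1% SRB after 10% TCA fixation, 560 nm) flags overt cytotoxicity.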

Read-out in experiment [13]: Macrophage colony-stimulating factor (MCSF), CSF1 (gene 1435)
In words: BSK_LPS_MCSF: BioMAP Diversity Plus: LPS Assay for Macrophage colony-stimulating factor (MCSF) Biomarker Activity (AID 2283083). The settings on record: primary human HUVEC with PBMC; actives raise or lower the signal. The method, boiled down:
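Human umbilical vein endothelial cells co-cultured with peripheral blood mononuclear cells were exposed to compound for 24 h. M-CSF levels were measured by ELISA, and bidirectional curve fitting used DMSO as the negative control and baseline.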

Read-out in experiment [14]: Tissue Factor, F3 (gene 2152)
Kind of experiment: BSK_LPS_TissueFactor: BioMAP Diversity Plus: LPS Assay for Tissue Factor Biomarker Activity (AID 2283084). The note with it: primary human HUVEC with PBMC; actives raise or lower the signal. The method, boiled down:
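Human umbilical vein endothelial cells co-cultured with peripheral blood mononuclear cells were dosed and stimulated with LPS. Cell-surface CD142 was quantified by ELISA at 24 h. Activity was fitted bidirectionally against DMSO baseline.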

Read-out in experiment [15]: Tumor necrosis factor (Homo sapiens) (UniProt P01375)
Kind of experiment: BSK_LPS_TNFa: BioMAP Diversity Plus: LPS Assay for Tumour Necrosis Factor alpha (TNFa) Biomarker Activity (AID 2283085).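 As to AC50: TNFa protein level quantified by ELISA in the co-culture.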 The settings on record: primary human HUVEC with PBMC; actives raise or lower the signal. The method, boiled down:
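Human umbilical vein endothelial cells co-cultured with PBMC and stimulated with LPS. TNFa was measured by ELISA 24 h after chemical dosing, fitted bidirectionally relative to DMSO.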

Read-out in experiment [16]: Vascular cell adhesion molecule 1 (VCAM1), VCAM1 (gene 7412)
In words: BSK_LPS_VCAM1: BioMAP Diversity Plus: LPS Assay for Vascular cell adhesion molecule 1 (VCAM1) Biomarker Activity (AID 2283086). The settings on record: primary human HUVEC with PBMC; actives raise or lower the signal. The method, boiled down:
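Human umbilical vein endothelial cells co-cultured with PBMC and stimulated with LPS; VCAM-1 measured by ELISA 24 h after dosing. Bidirectional curve fitting against DMSO baseline; cytotoxicity tracked in parallel by SRB total-protein staining.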

Read-out in the next experiment: CD38, CD38 (gene 952)
Kind of experiment: BSK_SAg_CD38: BioMAP Diversity Plus: SAg Assay for CD38 Biomarker Activity (AID 2283087). The note with it: primary human HUVEC with PBMC; actives raise or lower the signal. The method, boiled down: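 Human HUVEC plus PBMC co-culture stimulated with superantigen; CD38 measured by ELISA 24 h after chemical dosing. Fluorescence read-out, bidirectional fit against DMSO; cytotoxicity tracked in parallel by SRB and Alamar Blue.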

Read-out in experiment [17]: CD40, CD40 (gene 958)
In words: BSK_SAg_CD40: BioMAP Diversity Plus: SAg Assay for CD40 Biomarker Activity (AID 2283088). The note with it: primary human HUVEC with PBMC; actives raise or lower the signal. The method, boiled down:
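Human umbilical vein endothelial cells co-cultured with PBMC; CD40 levels measured by ELISA with fluorescence read-out 24 h after chemical dosing. Gain or loss of signal fitted bidirectionally against DMSO baseline.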

Read-out in the next experiment: CD69, CD69 (gene 969)
Kind of experiment: BSK_SAg_CD69: BioMAP Diversity Plus: SAg Assay for CD69 Biomarker Activity (AID 2283089).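 As to AC50: cell surface CD69 protein quantified by ELISA with fluorescence detection.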 The settings on record: primary human HUVEC with PBMC; actives raise or lower the signal. The essentials: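 Values derive from bidirectional fitting relative to DMSO vehicle. Cells: umbilical vein endothelium plus peripheral blood mononuclear cells, treated 24 h before fluorescent ELISA for CD69.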

Read-out in experiment [18]: Transforming growth factor beta 1 (TGFb1), TGFB1 (gene 7040)
In words: BSK_KF3CT_TGFb1: BioMAP Diversity Plus: KF3CT Assay for Transforming growth factor beta 1 (TGFb1) Biomarker Activity (AID 2283072). The note with it: primary human keratinocytes with fibroblasts; actives raise or lower the signal. The essentials: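 Human keratinocyte/foreskin fibroblast co-culture; TGF-b1 measured by ELISA 24 h after dosing, fitted bidirectionally versus DMSO. Cytotoxicity checked in parallel cultures by total protein (SRB staining, 560 nm).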

Molecules are shown by their SMILES. Where “and” joins values, the source holds several entries; their conditions need not be identical. Equal entries are not always repeated. A structure can be active in one record and inactive in another. Calls of active or inactive are those of the source. The calls were made as follows: active = hit-call score of the fitted dose curve at least 0.9, where 1 is the maximum; inactive = score below 0.9.

E-selectin (Homo sapiens), sequence (P16581 whole entry, looked up): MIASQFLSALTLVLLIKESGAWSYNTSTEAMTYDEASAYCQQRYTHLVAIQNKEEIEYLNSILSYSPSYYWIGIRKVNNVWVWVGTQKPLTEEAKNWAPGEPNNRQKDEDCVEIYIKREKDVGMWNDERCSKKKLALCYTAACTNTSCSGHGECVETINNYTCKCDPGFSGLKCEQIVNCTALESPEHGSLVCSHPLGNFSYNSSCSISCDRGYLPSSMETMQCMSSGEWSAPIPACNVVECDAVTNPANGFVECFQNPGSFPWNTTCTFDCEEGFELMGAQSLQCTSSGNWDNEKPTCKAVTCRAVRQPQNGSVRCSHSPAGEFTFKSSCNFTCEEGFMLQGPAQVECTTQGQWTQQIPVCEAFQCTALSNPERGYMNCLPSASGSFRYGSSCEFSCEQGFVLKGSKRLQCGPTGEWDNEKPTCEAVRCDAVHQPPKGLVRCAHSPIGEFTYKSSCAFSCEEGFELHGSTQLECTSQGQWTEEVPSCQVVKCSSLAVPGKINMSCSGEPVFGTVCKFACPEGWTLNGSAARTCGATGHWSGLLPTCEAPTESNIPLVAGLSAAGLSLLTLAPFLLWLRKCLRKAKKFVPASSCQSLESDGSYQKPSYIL
Tumor necrosis factor (Homo sapiens), sequence (P01375 whole entry, looked up): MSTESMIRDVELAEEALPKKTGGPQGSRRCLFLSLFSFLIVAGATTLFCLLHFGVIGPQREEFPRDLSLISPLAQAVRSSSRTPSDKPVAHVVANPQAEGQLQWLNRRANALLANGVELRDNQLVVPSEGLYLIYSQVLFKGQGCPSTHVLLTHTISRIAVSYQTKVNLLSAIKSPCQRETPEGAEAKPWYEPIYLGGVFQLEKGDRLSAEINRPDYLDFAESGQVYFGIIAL

Usually AC50 stands for the concentration giving half of the maximal activity seen. In the case of `OCCCC(F)(F)C(F)(F)C(F)(F)C(F)(F)C(F)(F)C(F)(F)C(F)(F)F`, the AC50 is 24 µM (active) and 43.8 µM (active) in [1]; 14.7 µM (active) and 37 µM (active) in [2]; 27.3 µM (active) and 42.9 µM (active) in [3]; 20 µM (active) and 45 µM (active) in experiment [4]; 22.8 µM (active) and 47.2 µM (active) in experiment [5]; 45.6 µM (active) and 45.1 µM (active) with CD40, CD40 (gene 958) [6]. In addition, the AC50 in experiment [7] was 50.6 µM (active) and 43.6 µM (active); in experiment [8] it was 53.5 µM (active) and 54.5 µM (active); in experiment [9], 54 µM (active) and 46.2 µM (active); in experiment [10], 46 µM (active); in [11] it was 44.7 µM (active) and 44.2 µM (active); in experiment [13], 46 µM (active) and 47.8 µM (active). In addition, the AC50 in experiment [14] was 49.9 µM (active) and 45.5 µM (active); in experiment [15], 48 µM (active) and 25.8 µM (active); in [16], 51.4 µM (active) and 43.6 µM (active); with CD38, CD38 (gene 952), 47.1 µM (active) and 49.3 µM (active); with CD40, CD40 (gene 958) [17], 48 µM (active) and 50.1 µM (active); with CD69, CD69 (gene 969), 42.4 µM (active) and 41.7 µM (active). Also, the result in experiment [10] and in [12] was inactive.

On to `O=S(=O)(OCCOC(F)(F)F)C(F)(F)F`, for which the outcome in [1] is “inactive”; in [2], “inactive”; in experiment [3] it was “inactive”; in experiment [4] it was “inactive”; in experiment [5], “inactive”; with CD40, CD40 (gene 958) [6], “inactive”. In addition, the result in experiment [7], in [8], in [9], in experiment [10], in [11] and in experiment [12] was inactive. The outcome in [13] is “inactive”; in [14], “inactive”; in [15] it was “inactive”; in [16], “inactive”; in the experiment with CD38, CD38 (gene 952) it was “inactive”; with CD40, CD40 (gene 958) [17], “inactive”. Besides, the result with CD69, CD69 (gene 969) was inactive.

Consider `CCCCCCCOC(=O)c1ccccc1C(=O)OCCCCCCC`, for which the outcome in experiment [2] is “inactive”; in experiment [18], “inactive”; in experiment [3], “inactive”; in experiment [4] it was “inactive”; in [5], “inactive”; in the experiment with CD40, CD40 (gene 958) [6] it was “inactive”. Also, the outcome in experiment [7], in [8], in [9], in [10], in [11] and in experiment [12] was inactive. In addition, the outcome in experiment [13] was “inactive”; in [14], “inactive”; in experiment [15], “inactive”; in [16], “inactive”; with CD38, CD38 (gene 952), “inactive”; with CD40, CD40 (gene 958) [17] it was “inactive”. Moreover, the result with CD69, CD69 (gene 969) was inactive.
